Compounds with a hit are over-represented: about 8.9% of the library has one in this group of screens.
KB-3-1 cytotox: KB-3-1 parental cell cytotoxicity | KB-3-1 viability, CellTiter-Glo ATP luminescence, 72 h | Potency, µM (highest dose often 46.1 µM), most hits filed as cytotoxic | hit rate 1.4% among 400,000 | AID 1347075; further: potency means the concentration at half of the fitted maximal effect; on the % scale 0 is the no-effect control and ±100 the full control effect; nearly all actives have a fitted effect of over 60% in size
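KB-3-1 parental drug-naive adenocarcinoma cells in DMEM/10% FBS, incubated 72 h at 37 C with pin-transferred compounds across a concentration series. Viability by CellTiter-Glo luminescence; concentration-response curves fitted after normalization.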
MCF10A rereplic: induces DNA re-replication in MCF 10a normal breast cells | MCF 10A DNA re-replication, Hoechst nuclear intensity, 48 h | Potency, µM (doses to about 46.1 µM), for the others: at the highest dose activity, positive = re-replication, most hits filed as activators | hit rate 2.9% among 350,000 | AID 624296; further: potency means the concentration at half of the fitted maximal effect; % of control where 0% means no effect; nearly all actives have a fitted effect of over 50% in size
KB-V1 cytotox: kills drug-selected multidrug resistant KB-V1 cells; KB-V1 MDR cells viability, CellTiter-Glo, 72 h; AID 1347076; hit rate 3.4% among 400,000; Potency, µM (highest dose often 46.1 µM), most hits filed as cytotoxic; further: potency means the concentration at half of the fitted maximal effect; on the % scale 0 is the no-effect control and ±100 the full control effect; nearly all actives have a fitted effect of over 60% in size
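KB-V1 cells (P-gp-expressing MDR subline of KB-3-1) in phenol-red-free DMEM with 10% FBS were exposed to library compounds over a concentration series for 72 h at 37 degrees C. Viability read by CellTiter-Glo luminescence; concentration-effect curves fitted after normalization.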
SW480 rerep: inducers of DNA re-replication in SW480 colon cancer cells; SW480 DNA re-replication, Hoechst DNA content imaging, 48 h; Potency, µM (doses to about 46.1 µM), for inactives: at the top dose re-replication activation, hits mostly activators; hit rate 1.8% among 340,000; further: potency means the concentration at half of the fitted maximal effect; % of control where 0% means no effect; nearly all actives have a fitted effect of over 55% in size
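DNA re-replication was detected as more nuclei of elevated Hoechst intensity after 48 hr exposure to compound (23 nL pinned per well of 250 cells).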
DRD3 agonist: agonists of human D3 dopamine receptor; P35462; D3R DiscoveRx beta-arrestin cells, luminescence, 90 min; max activation, %; hit rate 0.58% among 410,000; in the data active means max activation above about 30%; further: 0% is about no effect
Target sequence (P35462 whole entry, looked up): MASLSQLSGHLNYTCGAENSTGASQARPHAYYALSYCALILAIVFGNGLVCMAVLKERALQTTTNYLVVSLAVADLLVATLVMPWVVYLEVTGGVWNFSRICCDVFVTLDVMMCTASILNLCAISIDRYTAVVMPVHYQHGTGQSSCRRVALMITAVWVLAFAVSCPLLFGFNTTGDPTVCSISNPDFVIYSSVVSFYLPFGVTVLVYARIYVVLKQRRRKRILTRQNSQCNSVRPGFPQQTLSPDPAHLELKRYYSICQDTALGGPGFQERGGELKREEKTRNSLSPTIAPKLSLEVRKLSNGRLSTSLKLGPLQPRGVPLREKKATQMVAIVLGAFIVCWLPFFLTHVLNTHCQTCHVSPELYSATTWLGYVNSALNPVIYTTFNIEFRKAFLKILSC
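Agonist-mode cell screen: cells plated at 1500/well and incubated overnight at 37 °C, then exposed to library compounds for 90 min at 37 °C. Detection reagent was added for 30–60 min at room temperature, and luminescence was read.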
D3 antag: D3 dopamine receptor (human) antagonism; hit rate 2.5% among 360,000; AID 652054; max response, negative = inhibition, %; P35462; D3R cells, DiscoveRx beta-arrestin luminescence, antagonist mode; stronger effect = lower value; in the data active means max response below about -50%; inconclusive means no clear call, values can overlap the other calls; further: on the % scale 0 is the no-effect control and ±100 the full control effect
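Cells plated overnight at 1500 cells/well, then exposed to library compounds with dopamine controls for 90 minutes at 37 degrees C. DiscoveRx reagent added for 30–60 minutes at room temperature; luminescence read, quantitative HTS format.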
Active calls of the source: *. Unless noted, the call rests on the fitted dose curve; in most records, active means well fitted curve in the direction sought with a large enough effect; inconclusive means small, poorly fitted or top-dose-only effect, or another doubt; inactive means no such curve, though single readings can be large; an effect the other way counts as inactive or inconclusive.

`S=C1SCN(CCc2ccccc2)CN1CCc1ccccc1` gave KB-3-1 cytotox inconclusive, KB-V1 cytotox inactive, DRD3 agonist 14 and D3 antag -23.
Screening C/C(=C\C(=O)c1c(O)cc(C)oc1=O)N(C)C returned KB-3-1 cytotox inactive, MCF10A rereplic -1%, KB-V1 cytotox inactive, SW480 rerep -5%, DRD3 agonist -4 and D3 antag 9.
`COc1cccc(CN(C)C(=O)c2ccc(OCC(=O)Nc3cccc(C(F)(F)F)c3)c(OC)c2)c1` gave KB-3-1 cytotox inconclusive, MCF10A rereplic 16%, KB-V1 cytotox 4.1µM*, SW480 rerep -4%, DRD3 agonist 17 and D3 antag 3.
COc1cccc(NC(=O)c2csc3c2CCCCC3)c1 was read as KB-3-1 cytotox inactive, KB-V1 cytotox inactive and DRD3 agonist 44*.
For Cc1ccccc1CNC(=O)C(=O)NCC(c1ccco1)S(=O)(=O)c1ccc(F)cc1 (stereo not drawn) the results were KB-3-1 cytotox inactive, KB-V1 cytotox inconclusive and DRD3 agonist 3.
For COC(=O)c1[nH]c2ccc(C)cc2c1NS(=O)(=O)c1ccc(F)c(C)c1 the results were KB-3-1 cytotox inactive, MCF10A rereplic 7%, KB-V1 cytotox inconclusive, SW480 rerep 10%, DRD3 agonist -9 and D3 antag -51*.
Cn1c(C(=O)OC(C(=O)NCC2CCCO2)c2cccnc2)cc2sccc21 (stereo not drawn) was read as KB-3-1 cytotox inactive, MCF10A rereplic inconclusive, KB-V1 cytotox inactive, SW480 rerep 1.3µM*, DRD3 agonist 2 and D3 antag -1.
Screening Cc1ccc(CN2C(=O)C(=O)c3cc(C)ccc32)cc1 returned KB-3-1 cytotox inconclusive, MCF10A rereplic inconclusive, KB-V1 cytotox inconclusive, SW480 rerep inconclusive, DRD3 agonist -11 and D3 antag -54*.
Screening COc1ccccc1CNC(=O)C1CCC(=O)N(CCCN2CCCC2=O)C1 (stereo not drawn) returned KB-3-1 cytotox inactive, MCF10A rereplic -2%, KB-V1 cytotox inconclusive, SW480 rerep -1%, DRD3 agonist 3 and D3 antag 6.
Screening Cc1cc(=O)n(Cc2cccc(F)c2)c2c1c(C)nn2-c1cccc(F)c1 returned KB-3-1 cytotox inactive, KB-V1 cytotox inactive and DRD3 agonist -7.
Screening Cc1cccc(Nc2cc(C)c3c(O)cccc3n2)c1C returned KB-3-1 cytotox inconclusive, MCF10A rereplic inconclusive, KB-V1 cytotox inactive, SW480 rerep 21µM*, DRD3 agonist 0 and D3 antag -11.
CC[C@]12c3[nH]c4ccc(Cl)cc4c3CCN1C(=O)[C@@H](CC(=O)NCCCn1ccnc1)C[C@@H]2C(=O)N1CCN(C(=O)c2ccco2)CC1 was read as KB-3-1 cytotox inactive, MCF10A rereplic 7%, KB-V1 cytotox inactive, SW480 rerep 7%, DRD3 agonist 49* and D3 antag 6.
Screening COc1ccc(/C=C/C(=O)Nc2nc(-c3cccs3)ns2)cc1 returned DRD3 agonist 5.
Screening Cn1c2ccccc2c(=O)c2cc(C#Cc3ccc(N)cc3)ccc21 returned KB-3-1 cytotox inactive, MCF10A rereplic -3%, KB-V1 cytotox inactive, SW480 rerep inconclusive, DRD3 agonist 59* and D3 antag 65.
CCC(C)(C)NC(=O)C(c1ccccc1Cl)N(C(=O)CCC(=O)Nc1cc(C)on1)c1ccc(NC(C)=O)cc1 (stereo not drawn) was read as KB-3-1 cytotox inconclusive, MCF10A rereplic 7%, KB-V1 cytotox inconclusive, SW480 rerep inconclusive, DRD3 agonist 1 and D3 antag -17.
COc1cc(NC(=O)Cn2ccc3ccccc3c2=O)cc(OC)c1OC was read as KB-3-1 cytotox inactive, KB-V1 cytotox inactive and DRD3 agonist -4.
For CC1CCN(C(=S)c2ccc3c(c2)OCO3)CC1 the results were KB-3-1 cytotox inactive, MCF10A rereplic -9%, KB-V1 cytotox inactive, SW480 rerep -10%, DRD3 agonist 8 and D3 antag 13.
